From PubChem BioAssay come the findings set out here.

Test [1] in a line: inhibitors of TNFa-induced NFkB p65 translocation, primary screen, imaging, HUVEC, MLSMR starter and 10KST1 sets (AID 438;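 active = inhibition above 20% together with a positive visual image hit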;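 note: compound added about 3h40 before a 20 min TNFalpha stimulation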;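 for inhibition: signal is the nuclear over cytoplasmic p65 intensity ratio per well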). Conditions: HUVEC TNFa-induced p65 nuclear translocation; cell count: measured here: nuclei count (cytotoxicity indicator), at 2.08 µM unless noted; inhibition: at 2 µM, stronger effect = higher value unless noted.
Test [2] in a line: inhibitors of mutant huntingtin aggregation, primary screen, imaging, exon1htt(103Q)mCFP cells, high-content imaging (AID 483;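 active = visual image review flags a hit and inhibition of aggregation exceeds 20%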;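 note: compound exposure lasted 3 days before fixation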;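 for nuclei count: percent of the per-plate median nuclei count of sample wells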). Conditions: exon1htt(103Q)mCFP cell line, aggregate imaging, at 2 µM; inhibition of aggregation: stronger effect = higher value; nuclei count: measured here: cell count, toxicity.
Test [3] is described as follows: inhibitors of E-selectin induction by TNFa, primary screen, imaging, HUVEC, immunofluorescence, MLSMR starter and 10KST1 sets (AID 487;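 active = visually confirmed hit in the image check and inhibition above 20%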;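 for inhibition: signal is fraction of cell area covered by stained E-selectin grains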;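 for nuclei count: 100% = median nuclei count of all wells on the same plate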). Conditions: HUVEC TNFalpha-induced E-selectin immunofluorescence imaging, at 2 µM; inhibition: stronger effect = higher value; nuclei count: measured here: cell number, toxicity.
Test [4] is described as follows: DUSP6 inhibitors restoring Erk phosphorylation by chemical complementation, primary imaging in DUSP6-transfected HeLa (AID 609;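 active = compounds giving at least 50% inhibition in the cell-based MKP-3 phosphatase rescue imaging test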;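 for inhibition: phospho-Erk level distribution per well compared with pooled transfected vehicle control wells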). Conditions: HeLa MKP-3 transfected, phospho-Erk imaging KS statistic, at 10 µM.
Test [5] addresses Dual specificity protein phosphatase 6 (Homo sapiens) (UniProt Q16828). Described as above. Conditions: HeLa MKP-3 transfected, phospho-Erk imaging KS statistic, at 10 µM, stronger effect = higher value.
Test [6] has as its target Voltage-gated potassium channel subunit beta-2 (Rattus norvegicus) (UniProt P62483). The experiment in a line: KvBeta enzyme negative modulators, primary screen, biochemical, NADPH fluorescence (AID 622;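 active = fluorescence slope higher than the sample average by over 3 SD, cut at about -0.22 in these data, passing the limit was not always enough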;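 note: slope of raw intensity against log time taken from 70 to 1610 s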). To be noted: recombinant KvBeta, 4-cyanobenzaldehyde reduction, at 10 µM, stronger effect = higher value.
Test [7] has the same target. The experiment in a line: KvBeta positive modulators, primary screen, biochemical, NADPH fluorescence (AID 623;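 active = NADPH fluorescence slope more negative than the mean of all samples by about 3 SD, 99.7% confidence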;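 note: fluorescence intensity change per second fitted from 20 to 320 s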). To be noted: Recombinant KvBeta, NADPH fluorescence decrease slope, 10 min; at 10 µM; stronger effect = lower value.
Test [8] has as its target Alpha-2C adrenergic receptor (Homo sapiens) (UniProt P18825). Briefly: modulators of alpha2C/GIRK thallium flux, primary screen, cell-based, HEK293 alpha2C/GIRK1/2 (AID 624;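 active = fluorescence slope after compound addition differing from the mean of all screened samples at 99.7% confidence, in either direction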;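 note: slope of fluorescence ratio to pre-addition baseline per second over 15 to 24 s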). Conditions: thallium flux BTC fluorescence, at 10 µM, actives lie on both sides.
The nature of test [9]: inhibitors of larval lipid processing in zebrafish, primary screen, whole organism, PED6 fluorescence, gall bladder and intestine (AID 686;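 active = a full or partial loss of lipid-probe fluorescence in the fish gall bladder, intestine or both, judged by eye; inactive = no fluorescence loss, or compound toxic to the fish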;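 note: larvae 5 to 7 days old with five fish per well; signal comes from phospholipase A2 cleavage of quenched PED6 carried via bile; overnight exposure to compound and PED6 before scoring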). Conditions: Zebrafish larvae PED6 lipid processing, fluorescence scoring.
Test [10] in a line: inhibitors of Chlamydomonas gravitaxis, primary screen, whole organism, Chlamydomonas reinhardtii, WT vs cilia-less mutant, absorbance, 96-well (AID 463189).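 Note: 0% = wild type cc124 cells in DMSO and 100% = ciliumless bld1 mutant cells.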 Conditions: OD600 absorbance, 2 days, at 10 µM, stronger effect = higher value.
The nature of test [11]: inhibitors of Sendai virus-induced IRF3 signaling, primary screen, TLR/RLR signaling modifier project, cell-based, Sendai virus stimulus, luciferase, 10K MLSCN set (AID 602276;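 active = inhibition at or above 50% at 10 µM; inactive = inhibition below 50%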;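 note: firefly luciferase from ISG56 promoter only with Renilla not read in this screen; 0% = Sendai virus plus DMSO and 100% = medium plus DMSO without virus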). Conditions: HEK293 RL24 IRF3 luciferase reporter, at 10 µM, stronger effect = higher value.
The nature of test [12]: inhibitors of poly I:C-induced TLR3 signaling, primary screen, cell-based, poly I:C stimulus, luciferase, 10K MLSCN set (AID 602277;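 active = inhibition of the reporter signal at or above 50%; inactive = inhibition below 50%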). Conditions: HEK293-TLR3 RL24 IRF3 luciferase reporter, at 10 µM, stronger effect = higher value. (In general: In a reporter assay the amount or activity of a reporter protein is the signal.)
For test [13], the target named is Solute carrier family 12 member 5 (Homo sapiens) (UniProt Q9H2X9). Briefly: KCC2 modulators in sodium-free buffer, confirmation, cell-based, HEK293 KCC2, thallium flux, secondary assay (AID 1713;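 active = thallium flux slope above the same plate's solvent-only control mean plus 3 SD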). To be noted: FluoZin2 fluorescence, at 10 µM, stronger effect = higher value.
A short description of another test: PubChem AID 1714.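 Note: raw slope of fluorescence over initial fluorescence between 10 and 20 s after thallium.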 To be noted: HEK293-KCC2 + bumetanide/ouabain, thallium flux FluoZin2; at 10 µM; stronger effect = higher value.
Test [14] has as its target Solute carrier family 12 member 5 (Homo sapiens) (UniProt Q9H2X9). Briefly: KCC2 modulators without ouabain present, confirmation, cell-based, HEK293 KCC2, thallium flux, FluoZin2, secondary assay 2 (AID 1715;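 active = thallium flux slope more than 3 SD above or below the plate's solvent-only control mean, mostly below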;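 note: raw slope with 0.1% DMSO as baseline and bumetanide as block control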). To be noted: HEK293-KCC2, thallium flux FluoZin2 fluorescence; at 10 µM; actives lie on both sides.
Test [15] in a line: thallium flux modulation in parental HEK cells, confirmation, counter-screen for KCC2 modulator project, cell-based, counterscreen 1 (AID 1716;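 active = thallium flux rate significantly above the same plate's solvent-only control wells, beyond their mean plus 3 SD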). To be noted: HEK293 parental cells, thallium flux FluoZin2, ouabain; at 10 µM; baseline-ratio fluorescence slope, 10–20 s after thallium. (The purpose of a counterscreen is to sort out artefacts and off-target activity.)
In test [16] the target is Solute carrier family 12 member 5 (Homo sapiens) (UniProt Q9H2X9). Briefly: KCC2 inhibitors and activators, ouabain retest, confirmation, HEK-KCC2 cells (AID 1717;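 active = thallium flux slope beyond 3 SD from same-plate DMSO control mean in most replicates, usually higher, sometimes lower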;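 note: slope of initial-normalized fluorescence between seconds 10 and 20 after thallium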). To be noted: HEK293-KCC2, thallium flux FluoZin2 fluorescence, at 10 µM, bidirectional: low = inhibitor, high = activator.
A short description of test [17]: native HEK Tl+ uptake effects, second counter-screen – HEK cells, counterscreen 2, counter-screen for KCC2 modulator project, confirmation (AID 1718;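 active = thallium flux slope above the same plate's solvent-control mean plus 3 SD in both duplicate wells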;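 note: run without ouabain in cells lacking the KCC2 cotransporter; slope of fluorescence scaled to its starting value between 10 and 20 s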). Conditions: HEK293 parental, thallium flux FluoZin-2 fluorescence slope; at 10 µM.
[18] abbreviates: measured here: cell density z-score.
Where [19] appears, read: measured here: nuclear c-Myc green intensity z-score.
Setting [20] is: measured here: nuclear pErk red intensity z-score, stronger effect = higher value.

For orientation: inhibition means the relative decrease from the control value, in per cent.

The structures appear in SMILES notation. “And” between values parts separate entries of the source, which are not always exact repeats. Identical values can stand only once. Some of the results follow. Results filed as inconclusive are left out. The source made the active and inactive calls.

Solute carrier family 12 member 5 (Homo sapiens), sequence (Q9H2X9 whole entry, looked up): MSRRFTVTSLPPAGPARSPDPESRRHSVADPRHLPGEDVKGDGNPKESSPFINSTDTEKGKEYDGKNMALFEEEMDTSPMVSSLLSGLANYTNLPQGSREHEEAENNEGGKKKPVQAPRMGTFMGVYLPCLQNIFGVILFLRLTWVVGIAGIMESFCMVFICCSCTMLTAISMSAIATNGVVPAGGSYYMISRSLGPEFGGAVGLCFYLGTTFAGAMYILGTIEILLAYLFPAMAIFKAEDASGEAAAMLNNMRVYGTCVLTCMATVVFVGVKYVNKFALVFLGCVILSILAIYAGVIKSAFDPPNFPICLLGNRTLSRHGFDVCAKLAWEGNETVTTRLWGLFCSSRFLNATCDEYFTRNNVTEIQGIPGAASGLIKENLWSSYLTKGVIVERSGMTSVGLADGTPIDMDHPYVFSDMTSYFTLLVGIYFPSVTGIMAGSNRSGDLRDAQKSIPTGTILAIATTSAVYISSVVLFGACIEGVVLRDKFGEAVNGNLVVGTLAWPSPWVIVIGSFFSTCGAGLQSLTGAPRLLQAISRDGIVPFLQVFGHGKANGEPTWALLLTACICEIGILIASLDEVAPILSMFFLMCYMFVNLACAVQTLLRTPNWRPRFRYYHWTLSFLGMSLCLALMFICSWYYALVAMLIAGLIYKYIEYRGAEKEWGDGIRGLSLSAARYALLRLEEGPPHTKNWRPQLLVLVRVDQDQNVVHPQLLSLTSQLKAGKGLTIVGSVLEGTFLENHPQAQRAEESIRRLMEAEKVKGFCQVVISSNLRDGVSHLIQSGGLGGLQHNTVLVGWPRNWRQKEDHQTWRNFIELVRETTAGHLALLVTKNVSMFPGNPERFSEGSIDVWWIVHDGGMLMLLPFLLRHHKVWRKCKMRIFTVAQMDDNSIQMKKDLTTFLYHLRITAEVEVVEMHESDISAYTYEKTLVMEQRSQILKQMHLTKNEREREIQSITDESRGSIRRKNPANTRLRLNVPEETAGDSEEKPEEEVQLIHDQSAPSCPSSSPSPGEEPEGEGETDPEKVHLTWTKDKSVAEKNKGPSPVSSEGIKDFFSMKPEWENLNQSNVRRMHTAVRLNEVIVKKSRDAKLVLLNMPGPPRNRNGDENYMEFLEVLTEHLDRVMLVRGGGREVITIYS
Dual specificity protein phosphatase 6 (Homo sapiens), sequence (Q16828 whole entry, looked up): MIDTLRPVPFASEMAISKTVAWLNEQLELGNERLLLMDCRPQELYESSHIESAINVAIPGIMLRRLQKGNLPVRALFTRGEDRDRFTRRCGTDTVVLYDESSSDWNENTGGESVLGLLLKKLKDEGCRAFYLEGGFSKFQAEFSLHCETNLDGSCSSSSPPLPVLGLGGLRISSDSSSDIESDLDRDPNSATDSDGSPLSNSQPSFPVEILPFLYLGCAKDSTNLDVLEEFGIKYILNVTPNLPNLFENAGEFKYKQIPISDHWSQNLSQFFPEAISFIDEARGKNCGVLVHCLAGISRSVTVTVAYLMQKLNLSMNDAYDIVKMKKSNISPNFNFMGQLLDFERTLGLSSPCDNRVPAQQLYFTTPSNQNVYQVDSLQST
Voltage-gated potassium channel subunit beta-2 (Rattus norvegicus), sequence (P62483 whole entry, looked up): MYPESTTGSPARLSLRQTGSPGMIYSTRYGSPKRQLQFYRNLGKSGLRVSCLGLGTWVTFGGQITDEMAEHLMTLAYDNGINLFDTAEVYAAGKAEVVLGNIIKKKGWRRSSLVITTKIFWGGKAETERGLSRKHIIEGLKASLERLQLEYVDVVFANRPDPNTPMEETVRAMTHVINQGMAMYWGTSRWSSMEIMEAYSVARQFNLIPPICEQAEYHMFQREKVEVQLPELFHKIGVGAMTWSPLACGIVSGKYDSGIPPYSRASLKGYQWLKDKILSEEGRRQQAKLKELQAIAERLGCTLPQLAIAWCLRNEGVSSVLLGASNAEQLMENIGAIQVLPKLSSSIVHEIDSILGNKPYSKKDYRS
Alpha-2C adrenergic receptor (Homo sapiens), sequence (P18825 whole entry, looked up): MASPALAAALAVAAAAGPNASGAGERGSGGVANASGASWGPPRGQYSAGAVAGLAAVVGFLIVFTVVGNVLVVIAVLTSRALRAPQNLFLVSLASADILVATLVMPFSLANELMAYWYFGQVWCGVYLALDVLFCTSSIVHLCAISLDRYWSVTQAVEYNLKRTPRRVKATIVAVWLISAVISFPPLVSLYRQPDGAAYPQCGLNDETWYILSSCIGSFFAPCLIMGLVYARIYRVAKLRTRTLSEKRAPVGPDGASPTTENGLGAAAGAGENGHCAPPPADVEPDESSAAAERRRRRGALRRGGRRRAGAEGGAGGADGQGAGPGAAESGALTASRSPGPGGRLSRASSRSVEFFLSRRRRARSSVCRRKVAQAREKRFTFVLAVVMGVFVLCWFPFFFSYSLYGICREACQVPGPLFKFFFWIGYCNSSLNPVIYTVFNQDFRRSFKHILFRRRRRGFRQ

For the compound `CN1CC[C@@]23CCCC[C@@H]2[C@@H]1Cc1ccc(O)cc13`, the cell count in test [1] turned out to be 612. Moreover, the inhibition in test [1] is -2% (inactive); in [3], -41.4% (inactive); in test [5] it was -3.03% (inactive); in test [10] it was -11.1% (inactive); in [11], -1.46% (inactive); in test [12], 37.2% (inactive). The inhibition of aggregation in test [2] is -9.3% (inactive). Moreover, the nuclei count in test [2] was 78.9%; in test [3], 127%. Further, the z-score is -1.02 in test [4] (setting [18]), 0.228 in test [4] (setting [19]) and 2.32 in test [4] (setting [20]). Moreover, the fluorescence slope in test [6] is -0.439 (inactive). The NADPH fluorescence slope in test [7] was 2.4e-05 (inactive). For the same compound, the slope in [8] was 0.00406 (inactive). The compound was called inactive in [9].

With `CC(=O)[C@@]1(O)CC[C@H]2[C@@H]3CC=C4C[C@@H](O)CC[C@]4(C)[C@H]3CC[C@@]21C`, the cell count in [1] stood at 618. The inhibition in test [1] was -10.4% (inactive); in test [3] it was -57.3% (inactive); in test [5] it was 7.39% (inactive); in test [10] it was -4.89% (inactive); in test [11] it was 9% (inactive); in test [12], 26.8% (inactive). Besides, the inhibition of aggregation in test [2] is 4% (inactive). Moreover, the nuclei count in test [2] turned out to be 99.3%; in test [3], 129%. The z-score in [4] (setting [18]) was -0.0512; in [4] (setting [19]), -0.687; in test [4] (setting [20]) it was -0.36. Also, the fluorescence slope in test [6] was -0.451 (inactive). For the same compound, the NADPH fluorescence slope in test [7] was -5.3e-05 (inactive). In addition, in [8], the slope is 0.00537 (inactive). Moreover, the compound was called inactive in [9].

For `c1ccc(Cn2ccnc2)cc1`, the cell count in test [1] was 630. The inhibition was 3.1% (inactive) in test [1]; -120% (inactive) in [3]; 8% (inactive) in test [5]; -7.16% (inactive) in test [10]; 20.5% (inactive) in test [11]; 27.2% (inactive) in test [12]. In test [2], the inhibition of aggregation is 16.2% (inactive). The nuclei count was 94.6% in test [2] and 130% in test [3]. Also, the z-score in [4] (setting [18]) was 1.25; in test [4] (setting [19]) it was -0.35; in test [4] (setting [20]) it was 1.06. Further, in test [6], the fluorescence slope was -0.486 (inactive). In [7], the NADPH fluorescence slope is 3.7e-06 (inactive). Besides, the slope in test [8] is 0.00411 (inactive). The compound was called inactive in test [9].

For the compound `O=C(CSC1c2ccccc2-c2ccccc21)N/N=C/c1ccccc1`, the normalised thallium flux (F/F0 slope) in test [13] is 0.00922 (inactive). In addition, the normalized thallium flux in “PubChem AID 1714” is 0.00567 (inactive); in test [14] it was 0.0321 (inactive). For the same compound, in test [15], the thallium flux rate (normalised fluorescence) is 0.00741 (inactive). In test [16], the raw Tl+ flux slope (below DMSO = inhibition, above = activation) is 0.02 (inactive). In test [17], the thallium flux slope is 0.0112 (active).

For `C[N+]1(C)[C@@H]2CC(OC(=O)[C@H](CO)c3ccccc3)C[C@H]1[C@@H]1O[C@@H]12` (stereo partly specified), in test [1], the cell count was 542. Further, the inhibition in test [1] is -16.3% (inactive); in test [3], -56.7% (inactive); in test [5], -0.493% (inactive); in [10], 9.4% (inactive); in test [11], -2.08% (inactive); in [12], 22.3% (inactive). In test [2], the inhibition of aggregation was 19% (inactive). Besides, the values for the nuclei count in test [2] and in test [3] were 107% and 129%, respectively. The results for the z-score in [4] (setting [18]), in test [4] (setting [19]) and in [4] (setting [20]) were -0.698, -0.0087 and -0.0821, respectively. Also, the fluorescence slope in [6] is -0.433 (inactive). In test [7], the NADPH fluorescence slope was 2.1e-05 (inactive). In test [8], the slope was 0.0054 (inactive). The compound was classed as inactive in test [9].

Turning to `O=C(CCCN1CCC2(CC1)C(=O)NCN2c1ccccc1)c1ccc(F)cc1`, the cell count in test [1] came out at 564. Also, the inhibition in [1] was 2.1% (inactive); in test [3], 3.3% (inactive); in [5] it was 3.59% (inactive); in test [10], 4.76% (inactive) and 18.8% (inactive); in test [11], 29.9% (inactive); in test [12], 29.3% (inactive). In addition, in test [2], the inhibition of aggregation is -20.4% (inactive). The nuclei count came out at 100% in test [2] and 103% in [3]. Moreover, the z-score in [4] (setting [18]) was -2.08; in test [4] (setting [19]) it was 0.206; in test [4] (setting [20]), 3.52. Also, the fluorescence slope in test [6] is -0.51 (inactive). Also, in [7], the NADPH fluorescence slope was -3.9e-05 (inactive). In addition, in test [8], the slope is 0.00481 (inactive). The call in test [9] was inactive.
